The supplement of paper PMC3334620
The full ranking holds about 33,000 sequences; the median of “E-score (-0.5 to 0.5)” is about -0.015, and the highest 2% start at about 0.3. Many of the other results were omitted from the sample, so the highest values are more common in it than they were.

target: T1, Abf1 (UniProt P14164); assay: PBM E-score (8-mer binding enrichment) (E-score (-0.5 to 0.5)); higher = stronger / more preferred TF binding; settings: protein concentration: 200 nM; construct: GST-full length
T1 sequence: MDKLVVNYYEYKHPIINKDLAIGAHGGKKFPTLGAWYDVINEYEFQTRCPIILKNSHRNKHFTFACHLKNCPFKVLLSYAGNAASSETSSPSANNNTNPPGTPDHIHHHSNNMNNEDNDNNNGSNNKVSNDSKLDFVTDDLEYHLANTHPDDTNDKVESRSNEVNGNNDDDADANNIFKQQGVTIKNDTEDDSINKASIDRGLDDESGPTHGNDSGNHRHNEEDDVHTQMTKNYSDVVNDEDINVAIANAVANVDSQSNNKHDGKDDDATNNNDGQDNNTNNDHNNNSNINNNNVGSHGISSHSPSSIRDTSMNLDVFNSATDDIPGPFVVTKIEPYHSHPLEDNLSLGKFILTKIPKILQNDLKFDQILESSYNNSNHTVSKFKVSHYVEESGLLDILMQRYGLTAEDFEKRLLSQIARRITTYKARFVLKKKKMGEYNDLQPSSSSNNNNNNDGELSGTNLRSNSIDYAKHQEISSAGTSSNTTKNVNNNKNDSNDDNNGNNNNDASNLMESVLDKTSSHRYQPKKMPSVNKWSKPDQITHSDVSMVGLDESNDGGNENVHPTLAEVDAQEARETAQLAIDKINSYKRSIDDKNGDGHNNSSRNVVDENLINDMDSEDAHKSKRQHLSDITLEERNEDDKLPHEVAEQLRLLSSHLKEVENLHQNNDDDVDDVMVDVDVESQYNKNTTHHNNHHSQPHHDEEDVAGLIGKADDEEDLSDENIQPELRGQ
How it was run: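 Masliner-normalised scans of fluorescent anti-GST signal were the basis for scoring. That signal came from GST-tagged yeast transcription factors applied at about 100-200 nM to double-stranded universal all-10-mer Agilent arrays on fresh or once-stripped slides. Each ungapped eight-base word, pooled with its reverse complement, received an E-score from the Universal PBM Analysis Suite.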

Row | Sequence | PBM E-score
1 | CATACGGA | 0.295
2 | TGATATCA | 0.34
3 | CTACGACA | 0.263
4 | AGGGAGGA | -0.187
5 | TGCACGAA | 0.368
6 | CACAACGC | -0.174
7 | ATAACGAG | 0.24
8 | AAGAGAAA | -0.0161
9 | AGCGTATG | -0.154
10 | AATAAATA | 0.32
11 | AGAGTGAC | 0.288
12 | CTAGATCA | 0.161
13 | ACGTATCT | -0.0664
14 | ACGCGGGC | -0.0155
15 | ATCACTAA | 0.359
16 | GACGGCGA | 0.0475
17 | CAAATGAC | 0.144
18 | AATTCTCG | 0.162
19 | ACGATGAT | 0.322
20 | TCATGGGA | -0.042
21 | CCTGACAG | -0.0556
22 | ATCATCAG | 0.16

Row | Sequence | PBM E-score
23 | CTGATCAC | 0.294
24 | AGGTATGC | 0.0905
25 | ATATACCA | 0.173
26 | CAGAGGAA | -0.148
27 | AAATATGA | 0.0696
28 | CTCGAGGC | -0.193
29 | GGCAAAAC | -0.0611
30 | ATAATGAG | 0.117
31 | GTTACGAA | 0.208
32 | TCACGTCA | 0.331
33 | AACCGTGG | -5e-05
34 | AGTATTTC | 0.209
35 | ATCGTAGA | 0.28
36 | CCGTACAA | 0.432
37 | CGGTCGCC | -0.00137
38 | ACGTATAT | 0.193
39 | AATGTACG | 0.192
40 | GATACGAA | 0.309
41 | AACGATCT | 0.303
42 | GGCTCTCA | -0.224
43 | CATGATGC | 0.123
44 | CGCATATC | 0.239

Row | Sequence | PBM E-score
45 | CATAAGGC | 0.16
46 | AGTACGGC | 0.224
47 | ATAAATAG | 0.104
48 | GATCGTCA | 0.277
49 | AATTTCGC | -0.0531
50 | CGTACAGC | -0.0515
51 | ACACGAAA | 0.288
52 | AAGATCCT | 0.0788
53 | ACTGGTCG | -0.0382
54 | AAATCGTG | 0.192
55 | ATTATGCA | -0.114
56 | GCCGTAGC | 0.0651
57 | CCGCCATA | -0.072
58 | CGACTATA | 0.129
59 | GCGTGCAA | 0.0992
60 | CGCGGCGC | -0.00706
61 | AGTATGCA | 0.111
62 | CCGGAGCA | -0.291
63 | GAAAACTA | -0.0964
64 | TCCGAAGA | -0.0522
65 | CACCCTGG | -0.33
66 | CGTACGTA | 0.266

Row | Sequence | PBM E-score
67 | GGAGCCCC | -0.293
68 | TAGTTCAA | -0.0129
69 | CATCGCGA | 0.2
70 | CATGATGA | 0.365
71 | CACGACGC | 0.172
72 | TCCGTTAA | 0.0849
73 | TGATAACA | 0.341
74 | TACAGCCA | -0.224
75 | CCGTAGAC | 0.0491
76 | CGAGTGAG | -0.011
77 | TACACGGA | 0.329
78 | CACGATCC | 0.0482
79 | GGACATCA | 0.215
80 | CGTACACA | 0.318
81 | ACGGTCGC | 0.134
82 | ATATCGCA | 0.144
83 | CAGCTTAA | -0.00327
84 | CGCCGTAA | 0.0647
85 | AGCTACCC | -0.0429
86 | ATGACAGG | -0.0297
87 | CGGAGTCA | -0.111
88 | AATGATGG | 0.0838

Row | Sequence | PBM E-score
89 | CGCCGTAG | 0.209
90 | AGACAGTG | -0.0919
91 | CATTACGA | 0.128
92 | AATAACGG | 0.126
93 | TGGTATAA | 0.0711
94 | GCGCCGTA | 0.291
95 | CATTCGTA | 0.308
96 | CCGCGAGA | -0.0337
97 | GATAATAA | 0.24
98 | TAATTGGA | 0.141
99 | GGTCATAC | -0.0499
100 | CGATACCA | 0.018
101 | ATTGACGA | 0.377
102 | GAAGTGAC | 0.411
103 | CATACGAA | 0.267
104 | ATAACCAT | 0.0871
105 | GATGACAC | 0.337
106 | ATCACTCG | 0.31
107 | AGACTTTA | 0.0584
108 | TCGTCGAA | 0.355
109 | GATACGGA | 0.279
